# Laboratory results published in PubChem BioAssay (NCI).
# The panel holds about 83,000 compounds, 20% with a hit somewhere; the sample as a whole holds those more often.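 Plates (96-well) were seeded with cells, treated with compound at one concentration, and incubated for 48 hours before percent growth was determined.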 A number with no mark means an inactive call. Calls of active or inactive are those of the source. The calls were made as follows: active = growth percent below 10; inactive = the rest.
# Assays:
# Assay in all cases: NCI-60 one-dose screen, 48 h (100 = growth as untreated, 0 = no growth, -100 = all killed)
# Details in all cases: 10 µM unless noted
# DU-145 prostate = tested on: DU-145 prostate
# K-562 leukemia = tested on: K-562 leukemia
# MALME-3M melanoma = tested on: MALME-3M melanoma
# MDA-MB-231 breast = tested on: MDA-MB-231 breast
# RXF 393 renal = tested on: RXF 393 renal
# SF-268 CNS = tested on: SF-268 CNS
# SF-295 CNS = tested on: SF-295 CNS
# SF-539 CNS = tested on: SF-539 CNS
# UACC-257 melanoma = tested on: UACC-257 melanoma
# M14 melanoma = tested on: M14 melanoma
# HCT-15 colon = tested on: HCT-15 colon
# HT29 colon = tested on: HT29 colon
# SNB-75 CNS = tested on: SNB-75 CNS
# SNB-19 CNS = tested on: SNB-19 CNS
# U251 CNS = tested on: U251 CNS
# PC-3 prostate = tested on: PC-3 prostate
# SK-MEL-5 melanoma = tested on: SK-MEL-5 melanoma
# LOX IMVI melanoma = tested on: LOX IMVI melanoma
# SK-MEL-28 melanoma = tested on: SK-MEL-28 melanoma
# UACC-62 melanoma = tested on: UACC-62 melanoma
SMILES,growth (DU-145 prostate),growth (K-562 leukemia),growth (MALME-3M melanoma),growth (MDA-MB-231 breast),growth (RXF 393 renal),growth (SF-268 CNS),growth (SF-295 CNS),growth (SF-539 CNS),growth (UACC-257 melanoma),growth (M14 melanoma),growth (HCT-15 colon),growth (HT29 colon),growth (SNB-75 CNS),growth (SNB-19 CNS),growth (U251 CNS),growth (PC-3 prostate),growth (SK-MEL-5 melanoma),growth (LOX IMVI melanoma),growth (SK-MEL-28 melanoma),growth (UACC-62 melanoma)
NCCn1cc(-c2nc(-c3c[nH]c4ncccc34)cs2)c2cc(Br)ccc21,82.3%,19.4%,95.9%,56.7%,80.5%,82.8%,102%,84.2%,95.5%,87.7%,27.1%,31%,72.7%,79.3%,67.9%,59.9%,85.1%,82.6%,99.4%,–
COc1ccc(C(=O)c2ccc(C)cc2)c(OC)c1OC,89.8%,40%,92.5%,75.9%,86.1%,85.9%,74.5%,77%,82.9%,61.3%,50.1%,27%,64.7%,79.4%,60.9%,86.9%,–,83.6%,85%,67.6%
Cc1cc(N2CCCCC2)nc(N(CCCNc2ccnc3cc(Cl)ccc23)Cc2ccco2)n1,39%,3.78% (active),-5.59% (active),21.8%,19.6%,44%,20.3%,-36.5% (active),49.4%,-74.4% (active),11.3%,2.02% (active),54.3%,27.4%,24.7%,2.61% (active),-91.8% (active),-34.7% (active),-23.5% (active),–
O=C(Nc1ccc(/C=C2\SC(=O)N(Cc3ccc(OC(F)(F)F)cc3)C2=O)cc1)c1ccc(Cl)c([N+](=O)[O-])c1,72.7%,46.4%,98.4%,53.2%,83.5%,62.7%,96.1%,77.2%,80.1%,104%,72.5%,11.3%,85.5%,36.8%,-18.8% (active),9.15% (active),–,73.1%,95.5%,94.4%
CCC(CC)C(=O)OC(C)COc1ccc(C(C)(C)C)cc1 (stereo not given),106%,87%,94.5%,108%,113%,99.1%,106%,109%,66.7%,96%,109%,71.7%,94.8%,103%,90.1%,73.2%,98.7%,106%,101%,–
Clc1ccc2c(NCCNc3nc(-c4ccccc4)cc(-c4ccccc4)n3)ccnc2c1,-34.1% (active),-46.6% (active),-89.3% (active),-80.9% (active),-88.2% (active),-59.7% (active),-75.8% (active),-81.1% (active),77.8%,-75.4% (active),-74.2% (active),-54.3% (active),-72.2% (active),-51.7% (active),-90.6% (active),-88.5% (active),-93.4% (active),-76.7% (active),-90.7% (active),–
Cc1cccc(C)c1NC(=O)CSC(=S)N1CCN(CCOCCO)CC1,101%,96%,87.3%,116%,125%,93.9%,95.9%,94.3%,112%,100%,105%,93.6%,96.7%,99%,104%,99.7%,110%,96%,105%,–
COc1cc2c(cc1-c1c(C)noc1C)ncc1nc(C3CCCCC3)n([C@@H](C)COC(F)F)c12,61%,24.2%,72.1%,41%,52.2%,55.6%,45.3%,31.6%,28.2%,34.7%,20.9%,13.5%,31.3%,45.6%,47.1%,30.3%,–,12.5%,45.8%,21.9%
Fc1ccc(Nc2nnc(-c3ccc(Cl)cc3)o2)cc1,107%,70.6%,95.6%,85.9%,100%,99.3%,102%,103%,88.9%,95.4%,98.4%,94.7%,102%,101%,92.1%,86.7%,99.8%,108%,106%,–
Cn1nc(-c2ccccc2)c2c(-c3ccccc3)onc2c1=O,34.6%,13%,62.9%,52%,23.8%,47%,27.3%,2.75% (active),49.2%,42.3%,38.3%,1.6% (active),20.9%,34.3%,25.2%,32.4%,–,53.4%,74.5%,38.1%
C[C@H]1OC(=O)/C=C/[C@@H](O)[C@@H](O)CCCCCCCC[C@@H]1O,107%,91.6%,98.1%,109%,107%,102%,98.9%,97.7%,82.5%,96.3%,101%,87%,90.5%,100%,90.2%,85.2%,98%,102%,108%,–
O=C1CCCC=CC[C@H]2C=C(Cl)C(=O)C2=CC[C@H](CCCCC(F)(F)F)OC(=O)CCCC=CC[C@H]2C=C(Cl)C(=O)C2=CC[C@H](CCCCC(F)(F)F)OC(=O)CCCC=CC[C@H]2C=C(Cl)C(=O)C2=CC[C@H](CCCCC(F)(F)F)O1,62.4% [6.25 µM],32.1% [6.25 µM],106% [6.25 µM],51.5% [6.25 µM],86% [6.25 µM],82.8% [6.25 µM],107% [6.25 µM],93% [6.25 µM],79.3% [6.25 µM],59.5% [6.25 µM],68.6% [6.25 µM],42.2% [6.25 µM],95.9% [6.25 µM],65.2% [6.25 µM],36.4% [6.25 µM],71.9% [6.25 µM],59.4% [6.25 µM],18.7% [6.25 µM],71.8% [6.25 µM],–
CCOC(=O)C/C(=C\c1ccccc1)C(C)=O,109%,87.6%,105%,-43.5% (active),115%,102%,98.5%,105%,82.8%,91.9%,106%,98.1%,101%,101%,80.4%,76.8%,106%,108%,111%,–
CCCCC[C@H]1CC=C2C(=O)C=C[C@@H]2CC=CCCCC(=O)O[C@@H](CCCCC)CC=C2C(=O)C=C[C@@H]2CC=CCCCC(=O)O[C@@H](CCCCC)CC=C2C(=O)C=C[C@@H]2CC=CCCCC(=O)O1,10.6% [8.75 µM],5.31% [8.75 µM] (active),-14.3% [8.75 µM] (active),-37.2% [8.75 µM] (active),-65.4% [8.75 µM] (active),14.4% [8.75 µM],2.07% [8.75 µM] (active),-8.63% [8.75 µM] (active),-3.87% [8.75 µM] (active),-26.3% [8.75 µM] (active),7.88% [8.75 µM] (active),-12.4% [8.75 µM] (active),48.7% [8.75 µM],9.32% [8.75 µM] (active),-49.4% [8.75 µM] (active),-15.7% [8.75 µM] (active),-76.7% [8.75 µM] (active),-87.5% [8.75 µM] (active),-48.7% [8.75 µM] (active),–
Cc1cc(N(CCNc2ccnc3cc(Cl)ccc23)Cc2ccco2)nc(Cl)n1,19.6%,-54.5% (active),-64.6% (active),-75.4% (active),-79.8% (active),30.9%,-75% (active),-80.8% (active),-29.2% (active),-64.9% (active),1.35% (active),-33.4% (active),-88.7% (active),15.4%,-66.5% (active),-54.4% (active),-63.4% (active),-64.8% (active),-33.4% (active),–
